In the assay the test system is Plasmodium falciparum. The assay can be described thus: GSK_TCMDC: Inhibition of Plasmodium falciparum 3D7 in whole red blood cells, using parasite LDH activity as an index of growth. Test compounds present at 2uM. The format is functional.
For `CCOc1ccc(N2CCN(CCCCNC(=O)c3ccc(NC(=O)c4ccc(Cl)cc4)cc3)CC2)c(OCC)c1`, the Inhibition is 100%.

In turn, `Br.CN(CCON1C(=N)N=C(N)NC1(C)C)c1ccccc1` had an Inhibition of 97%.

Consider `CCN(CC)CCNc1ccc(Nc2ccnc3cc4ccccc4cc23)cc1`, for which the Inhibition amounted to 100%.

Regarding `COc1ccc(C23Oc4cc(OC)cc(OC)c4C2(O)C2(CC3c3ccccc3)SCCCS2)cc1` (configuration not stated), the Inhibition was determined as 96%.

As for `O=C(Nc1cccc(C(F)(F)F)c1)c1cccc(S(=O)(=O)NCC2CCCN(CC3CCCCC3)C2)c1.O=C(O)C(F)(F)F` (configuration not stated), the Inhibition is reported as 99%.

`CN1CCCc2ccc(NC(=O)c3ccc(-c4cc(C(F)(F)F)nn4C)s3)cc2C1.O=C(O)C(F)(F)F` registered an Inhibition of 88%.

In turn, `COc1cc2c(cc1C(F)(F)F)N(C(=O)Nc1cc(-c3ccncc3)cc(-c3cccnc3)c1)CC2` displayed an Inhibition of 95%.

Take `CS(=O)(=O)O.NC1=NC(CCc2ccccc2)N(c2ccccc2)C(N)=N1` (configuration not stated): the Inhibition amounted to 94%.

Take `O=C(NCC1CC1)C1CCN(C(c2ccccc2)c2cc(F)cc(F)c2)CC1` (configuration not stated): the Inhibition stood at 99%.

Turning to `Cc1ccc(-c2nn3c(O)c4c(nc3c2C)CCCC4)cc1`, the Inhibition was 97%.

Molecule `CC(C)(C)C/C=C\c1ccc(C(=O)NCC2CC2)cc1` showed an Inhibition of 94%.

`CN1CCC(NCc2ccc(-c3cnc(NCc4ccccc4)nc3)cc2)CC1.O=C(O)C(F)(F)F`: the Inhibition was determined as 91%.

Turning to `Nc1nc(N)c2cc(NC(=O)c3ccc(Cl)c(Cl)c3)ccc2n1`, the Inhibition turned out to be 100%.

Take `CCCCCN1CCCC(NS(=O)(=O)c2ccc(C(=O)Nc3ccc(C(F)(F)F)cc3)cc2)C1.O=C(O)C(F)(F)F` (configuration not stated): the Inhibition turned out to be 98%.

Molecule `COc1ccc(Cl)cc1N1CCN(CCCNC(=O)c2ccc(-c3nc4cc5ccccc5cc4[nH]3)c(F)c2)CC1` displayed an Inhibition of 99%.

In turn, `COc1ccc(CNC(=O)NC2CCN(c3ccnc(Nc4ccc(F)cc4)n3)C2)cc1` (configuration not stated) returned an Inhibition of 91%.

Molecule `CN(C)CCCNC(=O)c1ccccc1Sc1ccccc1C#N.Cl` displayed an Inhibition of 89%.

Turning to `Cc1cccc2nc(-c3ccc(-c4ccc(CNCCc5ccncc5)cc4)cc3)[nH]c12.O=C(O)C(F)(F)F`, the Inhibition is recorded as 100%.

For `CCCCNC(=O)[C@H](CC1CCCCC1)NC(=O)c1ccc(O)c(-c2ccc(Cl)c(Cl)c2)c1`, the Inhibition came out at 98%.

For `O=C(NC1CC1)c1ccc(N2CCN(Cc3ccc(Cl)cc3)CC2)nc1.O=C(O)C(F)(F)F`, the Inhibition turned out to be 84%.

Turning to `O=C(/C=C/c1ccc(Cl)c(Cl)c1)NC1CCC(CN2CCC(c3nc4cccnc4[nH]3)CC2)CC1` (configuration not stated), the Inhibition amounted to 100%.

In turn, `Cc1cc(N[C@@H](Cc2ccccc2)C(=O)Nc2ccccc2)nc(NCCc2ccccc2)n1.O=C(O)C(F)(F)F` showed an Inhibition of 100%.

For the molecule `CCN1CCC(N2CCC(C(=O)Nc3cccc(-c4cccc(Cl)c4)c3)CC2)CC1`, the Inhibition came to 91%.

For `N#Cc1cncc(-c2nc3c(N4CCCC(N)C4)cccc3n2CCNCc2ccccc2)c1.O=C(O)C(F)(F)F` (configuration not stated), the Inhibition came to 100%.

As to `Cc1c(C(=O)N2CCCC(C(F)(F)F)C2)sc2cccc(F)c12` (configuration not stated), the Inhibition came out at 99%.

As for `CCN1C(c2ccc(Cl)cc2)C(CNCc2ccccc2O)CC1(C)CO` (configuration not stated), the Inhibition is 99%.

`CNC(=O)NC1=NC(C)(C)N(OCCCOc2cc(Cl)c(Cl)cc2Cl)C(N)=N1` came in with an Inhibition of 97%.

`CCC(=O)N(c1ccccc1)C1CCN(CCCC(NC(=O)c2cc(C(F)(F)F)cc(C(F)(F)F)c2)c2ccc(Cl)c(Cl)c2)CC1` (configuration not stated) returned an Inhibition of 96%.

Regarding `CC(C)(C)c1ccc(-c2cc3c(ccc4nc(N)nc(N)c43)[nH]2)cc1`, the Inhibition was 100%.

Regarding `Cl.Nc1nc(Nc2cccc(O)c2)nc2ccccc12`, the Inhibition came to 96%.

In the case of `Cc1nnsc1C(=O)Nc1ccc(-c2ccc(-c3nc4cccc(C)c4[nH]3)s2)cc1`, the Inhibition came out at 100%.

Molecule `Oc1ccc(C=NNC(S)=Nc2cccc3ccccc23)c(O)c1` displayed an Inhibition of 89%.

On to `C=CCOC(=O)N1CCC(CNCc2cccc(-c3cccc(-c4nc5ccccc5[nH]4)c3)c2)C1.O=C(O)C(F)(F)F` (configuration not stated), for which the Inhibition was 100%.

The molecule `CS(=O)(=O)NCCCNCc1ccc(-c2cccc(-c3nc4cc(F)ccc4[nH]3)c2)cc1.O=C(O)C(F)(F)F` had an Inhibition of 98%.

Take `CCN(CC)CCN(Cc1ccc(-c2ccc(C(F)(F)F)cc2)cc1)C(=O)Cn1c(CCc2c(F)cccc2F)nc(=O)c2ccccc21.O=C(O)C(O)C(O)C(=O)O`: the Inhibition is given as 100%.

`CN1CCN(c2ccnc3ccc(NC(=O)c4ccc(Cl)c(Cl)c4)cc23)CC1` gave an Inhibition of 100%.

`O=C(/C=C/c1ccc(Cl)c(Cl)c1)NCCCCCN1CCCN(C(=O)Nc2ccc(Cl)cc2)CC1`: the Inhibition was 100%.

By Inhibition is commonly meant how much of the control response was suppressed. Higher therefore signals a response far below the control.

The values are drawn from ChEMBL document CHEMBL1157539, “Thousands of chemical starting points for antimalarial lead identification” (Nature, 2010).
